# Source: PubChem BioAssay AID488969 (Vanderbilt High Throughput Screening Facility, 2010)
# The full ranking holds about 110,000 compounds; the median of “z-score” is about -0.1, and the highest 2% start at about 2. Only a selection was taken, and the highest values are over-represented in it overall. Active and inactive are the calls of the source.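 Rule for the calls: active = z-score in the third read window above 3 or below -3; inactive = the rest.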
# Target: Metabotropic glutamate receptor 8 (Rattus norvegicus) (UniProt P70579)
# Sequence (P70579 whole entry, looked up): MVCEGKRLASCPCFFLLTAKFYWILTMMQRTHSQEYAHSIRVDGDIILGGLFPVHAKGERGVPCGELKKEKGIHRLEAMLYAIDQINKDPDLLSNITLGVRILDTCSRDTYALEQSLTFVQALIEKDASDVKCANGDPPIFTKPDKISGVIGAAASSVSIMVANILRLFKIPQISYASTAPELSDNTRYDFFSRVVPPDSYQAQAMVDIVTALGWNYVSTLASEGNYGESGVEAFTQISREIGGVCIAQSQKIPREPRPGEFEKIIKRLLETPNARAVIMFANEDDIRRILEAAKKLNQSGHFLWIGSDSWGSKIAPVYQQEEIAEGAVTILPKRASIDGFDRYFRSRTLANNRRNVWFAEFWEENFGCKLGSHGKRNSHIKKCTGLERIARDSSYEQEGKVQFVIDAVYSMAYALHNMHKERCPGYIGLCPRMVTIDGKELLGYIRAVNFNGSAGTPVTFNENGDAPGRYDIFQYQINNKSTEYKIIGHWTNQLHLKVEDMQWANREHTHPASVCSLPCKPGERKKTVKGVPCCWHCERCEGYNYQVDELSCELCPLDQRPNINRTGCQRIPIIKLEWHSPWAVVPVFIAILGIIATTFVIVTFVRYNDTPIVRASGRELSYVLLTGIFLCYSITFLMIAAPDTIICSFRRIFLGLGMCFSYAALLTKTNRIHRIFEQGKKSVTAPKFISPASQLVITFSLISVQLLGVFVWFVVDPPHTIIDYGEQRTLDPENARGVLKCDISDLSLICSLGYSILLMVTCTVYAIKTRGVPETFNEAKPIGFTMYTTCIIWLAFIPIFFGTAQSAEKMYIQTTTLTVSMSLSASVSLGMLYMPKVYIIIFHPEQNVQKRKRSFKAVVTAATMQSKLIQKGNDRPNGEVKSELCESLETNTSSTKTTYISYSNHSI
# Test: rat mGluR8 modulators via GIRK flux, primary screen, cell-based, thallium flux, HTS (AID 488969)
# Details: HEK293 rat mGluR8, GIRK (G protein-gated inwardly rectifying potassium channel) thallium flux, FluoZin2; at 10 µM; stronger effect = higher value; submaximal glutamate (EC20) added with thallium
row,Compound,z-score
1,CSc1ncc(Cl)c(C(=O)Nc2nnc(SC)s2)n1,-0.194
2,COc1ccc(CSCC(=O)N/N=C/c2ccccc2OCc2ccccc2)cc1,1.27
3,C/C=C/COC(=O)c1[nH]c2c(c1C)C(=O)CC(c1ccco1)C2 (stereo not given),-0.237
4,CC(C)/C=N/NC(=O)c1ccc(Cl)cc1,-0.254
5,CC(C)C(c1nnnn1C1CCCC1)N(C)C1CCCCC1 (stereo not given),-0.559
6,CN(C)S(=O)(=O)c1cccc(NC(=S)Nc2ccc(Cl)cc2Cl)c1,7.58 (active)
7,Cc1c(C(=O)NCCc2ccc3c(c2)OCCO3)oc2ccccc12,-0.63
8,CC(=O)c1sc(NC(=O)c2cc(-c3ccccc3)nn2-c2ccccc2)nc1C,3 (active)
9,O=C(CSc1ncccn1)Nc1ccc(N2CCOCC2)cc1,-0.202
10,CN(c1ccc(OCC(=O)OCC(=O)Nc2ccc(F)cc2)cc1)S(=O)(=O)c1ccc(Cl)cc1,-0.231
11,CCOC(=O)c1c(N)sc(C(O)(C(F)(F)F)C(F)(F)F)c1-c1ccc(OC)cc1OC,-1.15
12,S=C(Nc1ccccc1)Nc1cc(Cl)ccc1Oc1ccccc1,3.43 (active)
13,O=C(c1cc(-c2ccccc2)on1)N1CCN(C(=O)c2ccco2)CC1,2.21
14,CCN1C(=O)C2C(C1=O)N1C(c3ccccc3)C3C(=O)N(CC)C(=O)C3N1C2c1ccccc1 (stereo not given),0.0538
15,CC(=O)c1ccc(N2CCN(C(=O)CCCn3c(=S)[nH]c4cc5c(cc4c3=O)OCO5)CC2)cc1,2.56
16,O=C(NCC(=O)N(Cc1ccco1)C(C(=O)NC1CCCCC1)c1cccnc1)c1ccco1 (stereo not given),0.556
17,O=C(Nc1nnc(CSCc2ccc(F)cc2)s1)c1cccc([N+](=O)[O-])c1,-0.37
18,CCOc1ccc(NC(=O)C23CC4CC(C2)CC(c2ccccc2)(C4)C3)cc1,-0.381
19,Cn1cccc1Cc1nnc(SCC(=O)NC2CCCC2)n1-c1ccc(F)cc1,2.33
20,Cc1cccc(-c2nnn(Cc3nnc(NC(=O)c4ccccc4)s3)n2)c1,-0.0603
21,Cn1c(SCC(N)=O)nnc1-c1ccccc1,0.403
22,CCOC(=O)N1CCC(N2C(=O)c3ccccc3C2Nc2ccc3c(C)cc(=O)oc3c2)CC1 (stereo not given),4.01 (active)
23,O=C(NCCSCc1ccco1)Nc1ccc(Cl)cc1,0.159
24,CC1CCN(c2c([N+](=O)[O-])c(=O)n(-c3ccccc3)c3ccccc23)CC1,0.00884
25,O=P(OC1CCCCC1)(OC1CCCCC1)C(O)c1ccccc1 (stereo not given),-0.904

row,Compound,z-score
1,CN(C)CCn1c(NC(=O)c2ccc(Cl)cc2)nc2ccccc21,0.381
2,O=C(NCc1ccccc1)c1cnc2n(c1=O)CCS2,-0.0906
3,Cc1ccc2c(c1)/C(=N/OS(=O)(=O)c1ccccc1)CCS2,-0.0781
4,S=c1[nH]nc(Cc2ccccc2)n1-c1ccccc1,0.938
5,O=[N+]([O-])c1ccc(/C=N/NC(=S)Nc2ccccc2F)o1,6.05 (active)
6,CCOC(=O)c1sc(Nc2nc3c(OC)cccc3s2)cc1C,-0.137
7,COc1ccc(/C=C2\CCCc3c2nc2ccccc2c3C(=O)OCC(=O)c2c(N)n(C)c(=O)n(C)c2=O)cc1,-0.224
8,O=C(COc1ccccc1)NC(=S)Nc1cccc([N+](=O)[O-])c1,11.8 (active)
9,CCCCOC(=O)c1ccc(NC(=O)c2cnccn2)cc1,0.00424
10,Cc1ccc(OCC(=O)NC(=S)Nc2cccc(NC(=O)c3ccc(Cl)cc3Cl)c2)cc1,0.148
11,Cc1ccccc1-n1c(SCc2csc(Nc3ccccc3)n2)nnc1-c1cccnc1,-0.897
12,CC(C)c1onc(C(=O)N2CCCCC2C)c1[N+](=O)[O-] (stereo not given),-0.0403
13,CC1CCN(c2ccc(C(=O)Nc3ccc4c(c3)OCO4)cc2[N+](=O)[O-])CC1,-0.237
14,COc1ccc(NC(=O)C(Sc2ccccc2)c2ccccc2)c(OC)c1 (stereo not given),2.25
15,O=C(N/N=C\c1cn[nH]c1-c1ccccc1)c1cccnc1,0.0508
16,O=C(NCc1ccccn1)c1cc(-c2ccc(-c3ccccc3)cc2)nc2ccccc12,-0.368
17,Cc1cc(C(=O)NC(C)c2ccc3c(c2)OCO3)cs1 (stereo not given),0.0632
18,COc1ccc(CN(C)CC(=O)Nc2cc(OC)c([N+](=O)[O-])cc2C)c(OC)c1,-0.503
19,COc1ccc(NC(=O)c2cccnc2SC)cc1S(=O)(=O)N1CCCCC1,-0.467
20,Cn1c(SCC(=O)NCc2ccc3c(c2)OCO3)nnc1-c1c[nH]c2ccccc12,-0.821
21,Cc1cc(N/C(=N\S(=O)(=O)c2ccc(F)cc2F)c2ccccc2)no1,0.0702
22,O=C(CSc1ccccc1)Nc1ccc(N2CCOCC2)cc1,0.00596
23,Cc1ccc(N(CC(=O)N2CCOCC2)S(=O)(=O)c2ccccc2)cc1,0.464
24,N#CC1=C(N)Oc2cc(O)c(C=Nc3ccccc3)cc2C1c1ccccc1 (stereo not given),-0.423
25,CCc1cccc(CC)c1NC(=O)COC(=O)CCc1cc(OC)c(OC)c(OC)c1,-0.0755

row,Compound,z-score
1,Cc1ccc(S(=O)(=O)N2CCCC2C(=O)Nc2cc(C)on2)cc1 (stereo not given),0.4
2,CC1=NN(c2ccccc2)C(=O)C1N=Nc1ccccc1 (stereo not given),0.244
3,CCOC(=O)c1c(C)[nH]c(=S)c(C#N)c1-c1ccc(Cl)cc1,3.4 (active)
4,COc1ccc(C(CC(=O)O)NC(=O)c2sc3ccccc3c2Cl)cc1 (stereo not given),-0.476
5,O=C(OCC#CCSc1nnc(-c2ccncc2)o1)c1sc2ccccc2c1Cl,2.87
6,CCCN(CCC)S(=O)(=O)c1ccc(C(=O)Nc2nnc(CSC)o2)cc1,0.35
7,CCCCC(=O)Nc1nc2ccc3nc(C)sc3c2s1,-0.125
8,CCOC(=O)N1CCC(N2C(=O)c3ccccc3C2Nc2c(C)cccc2C)CC1 (stereo not given),-0.177
9,CC(/C=N/NC(=O)c1nn(C)c(C)c1Br)=C\c1ccccc1,-0.0235
10,Cc1cc(C)nc(/N=C2\NC(=O)CC3C(=O)NCCN23)n1 (stereo not given),-0.12
11,CN(c1ccc([N+](=O)[O-])cc1C(=O)Nc1ccccc1)C1CCCCC1,-0.377
12,CCCCn1c(SCC(=O)NC(C)CC)nc2ccc(N3CCOCC3)cc2c1=O (stereo not given),0.126
13,O=C1CN(c2ccccc2Cl)C(=O)CN1c1ccccc1Cl,0.348
14,O=C(CC1Oc2ccccc2NC1=O)NC1CC1 (stereo not given),2.19
15,O=C(CCCOc1ccccc1)Nc1ccc2c(c1)OCCO2,0.0498
16,CC(C)[C@H](NC(=O)OC(C)(C)C)c1nnc(SCC(=O)Nc2ccc(Br)cc2)o1,-0.355
17,COc1ccc(OCC(=O)Nc2ccc(N3CCOCC3)c(Cl)c2)cc1,-0.665
18,CCOc1ccc(-c2cc(C)n3nc(C(N)=O)cc3n2)cc1,5.02 (active)
19,CCOC(=O)c1c(C)[nH]c(C)c1C(=O)COC(=O)/C=C/c1ccc(OC(F)F)cc1,-0.244
20,CC(C)(C)OC(=O)NCCc1nnc(SCC(N)=O)o1,-0.0953
21,Cc1cc(C)nc(SC2CCOC2=O)n1 (stereo not given),-0.0163
22,CC(C)C1Cc2c(sc(NC(=S)NC(=O)c3ccccc3)c2C#N)CO1 (stereo not given),-0.13
23,COc1ccc(C(=O)NN(c2ccccc2)c2ccccc2)cc1,-0.0602
24,COC(=O)Nc1ccc(OC)c(OC)c1,0.503
25,Cc1sc2ncnc(SCC(=O)N3CCCC3=O)c2c1C,2.71
